{"source": "the supplement of paper PMC10941209", "note": "A number with no mark means an inactive call."}
{"system": "Toxoplasma gondii RH 2F1 tachyzoites (intracellular in HFF)", "test": "parasite survival relative to DMSO control; higher = less antiparasitic activity, active = 20 or less", "conditions": "1 µM; 72 h", "in_short": "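Intracellular Toxoplasma gondii RH-2F1 tachyzoites, which express β-galactosidase, were grown in HFF cells (5 × 10^3 cells/well, 96-well plates) infected with 5 × 10^3 parasites in D2 medium for 3 h, then treated with compound at 1 μM for 72 h at 37°C in 5% CO2. Cells were lysed for 15 min, then CPRG was added and absorbance read at 570 nm after 30 min. Survival is the signal as a percentage of DMSO-treated infected controls, from 2 or more biological replicates.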"}
{"molecule": "Nc1ccc2oc(=O)ccc2c1I", "parasite survival": "80.5%"}
{"molecule": "Cc1ccc(NC(=O)c2cc(Cl)ccc2O)cc1", "parasite survival": "42.3%"}
{"molecule": "CCCC(=O)OCCc1ccccc1", "parasite survival": "57%"}
{"molecule": "CC[C@@]1(O)C(=O)OCc2c1cc1n(c2=O)Cc2cc3c(CN(C)C)c(O)ccc3nc2-1", "parasite survival": "50.5%"}
{"molecule": "Clc1ccc(COC(Cn2ccnc2)c2ccc(Cl)cc2Cl)c(Cl)c1", "note": "(stereo not given)", "parasite survival": "21.8%"}
{"molecule": "Cc1ccc(C)c(OCCCCCCN2C[C@H](O)[C@@H](O)[C@H](O)[C@H]2CO)c1", "parasite survival": "62.8%"}
{"molecule": "COc1cc(Cc2cc(N)nc(N)n2)cc(OC)c1OC", "parasite survival": "31%"}
{"molecule": "Nc1nc(-c2ccccc2)nc2[nH]nc(Nc3ccc(C(F)(F)F)cc3)c12", "parasite survival": "35.1%"}
{"molecule": "CC(C)Oc1cccc(NC(=O)c2ccccc2C(F)(F)F)c1", "parasite survival": "74.1%"}
{"molecule": "CN(C)[C@@H]1C(=O)C(C(N)=O)=C(O)[C@@]2(O)C(=O)C3=C(O)c4c(O)c(NC(=O)CN5CCCC5)cc(F)c4C[C@H]3C[C@@H]12", "parasite survival": "34.5%"}
{"molecule": "Cc1oncc1C(=O)Nc1ccc(C(F)(F)F)cc1", "parasite survival": "77.7%"}
{"molecule": "O=c1ccc2ncc(=O)n3c2n1CC3CN1CCC(NCc2cc3c(cn2)OCCC3)CC1", "note": "(stereo not given)", "parasite survival": "44.7%"}
{"molecule": "O=c1cc(NCCCN[C@@H]2CCOc3c(Br)cc(Br)cc32)[nH]c2ccsc12", "parasite survival": "30.7%"}
{"molecule": "CC(C)=CCC/C(C)=C/CNCCNC1C2CC3CC(C2)CC1C3", "note": "(stereo not given)", "parasite survival": "8.85% (active)"}
{"molecule": "CC(=O)Nc1cc(NS(=O)(=O)c2ccc(Cl)cc2)cc2c(Cl)[nH]nc12", "parasite survival": "52%"}
